For 37 sequences, binding signal results are on record in paper PMC5700166.

For assay [1], the target named is T1, GST-Nv-NF-kB (Ser allele) (Nematostella vectensis, UniProt A7UNT2 2-411).
T1 sequence: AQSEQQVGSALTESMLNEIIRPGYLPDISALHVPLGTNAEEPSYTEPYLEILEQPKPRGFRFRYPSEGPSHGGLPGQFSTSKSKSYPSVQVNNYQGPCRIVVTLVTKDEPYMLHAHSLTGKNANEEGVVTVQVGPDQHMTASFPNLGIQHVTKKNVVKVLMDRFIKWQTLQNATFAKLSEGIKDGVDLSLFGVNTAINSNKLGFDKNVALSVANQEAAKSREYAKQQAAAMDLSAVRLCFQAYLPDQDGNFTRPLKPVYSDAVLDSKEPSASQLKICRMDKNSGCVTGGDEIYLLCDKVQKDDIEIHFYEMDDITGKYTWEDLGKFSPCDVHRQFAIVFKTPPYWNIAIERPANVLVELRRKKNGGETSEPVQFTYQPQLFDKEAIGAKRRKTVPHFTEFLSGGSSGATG
Put plainly: protein-binding microarray (PBM); PBM: ~300 nM protein, 6 mM HEPES pH 7.8, 80 mM KCl, 0.5 mM EDTA, 0.5 mM EGTA, 6% glycerol, 35 ng/ul poly-dIdC, 1% milk, 1 h, room temperature; Ap Aiptasia and Nv Nematostella (sea anemones) / Co Capsaspora / Aq Amphimedon (sponge) / Dm Drosophila / Hu human; RHD is the Rel homology domain; high values mean tight binding. Conditions: dsDNA, one strand shown.

In another assay the target is GST-Hu-p50 (Homo sapiens, UniProt P19838 7-356). The description is as above. Conditions: dsDNA, one strand shown.
GST-Hu-p50, sequence (P19838 7-356): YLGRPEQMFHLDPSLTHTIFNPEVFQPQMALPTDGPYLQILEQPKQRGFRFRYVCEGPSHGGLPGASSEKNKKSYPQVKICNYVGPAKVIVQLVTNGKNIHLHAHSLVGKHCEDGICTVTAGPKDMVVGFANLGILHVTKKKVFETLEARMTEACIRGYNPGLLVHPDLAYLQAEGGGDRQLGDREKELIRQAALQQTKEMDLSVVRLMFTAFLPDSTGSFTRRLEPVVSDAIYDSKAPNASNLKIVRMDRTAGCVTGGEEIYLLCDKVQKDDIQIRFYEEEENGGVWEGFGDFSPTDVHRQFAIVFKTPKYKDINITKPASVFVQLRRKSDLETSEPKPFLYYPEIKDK

Take “CCGATTAACATCAAACAGGGAAATGATGTTAATCGGGTCTTGATTCGCTTGACGCTGCTG”: the binding signal in assay [1] came to 3.74 z-score; in the assay with GST-Hu-p50, 2.36 z-score.
For “CCGATTAACATCAAGAAATTTCCTGATGTTAATCGGGTCTTGATTCGCTTGACGCTGCTG”, in that order: 1.55 z-score and 1.76 z-score.
For “CCGATTAACATCATCAGGGAAAATGATGTTAATCGGGTCTTGATTCGCTTGACGCTGCTG”, in that order: 5.74 z-score and 2.83 z-score.
For “CCGATTAACATCAGGGGGTAGAATGATGTTAATCGGGTCTTGATTCGCTTGACGCTGCTG”, the binding signal in assay [1] was determined as 4.04 z-score; with GST-Hu-p50, 3.9 z-score.
For “CCGATTAACATCAATCGTCCCCCTGATGTTAATCGGGTCTTGATTCGCTTGACGCTGCTG”, the binding signal came to 4.3 z-score in assay [1] and 3.44 z-score with GST-Hu-p50.
In the case of “CCGATTAACATCAGGGATCTACCTGATGTTAATCGGGTCTTGATTCGCTTGACGCTGCTG”, the figures for the binding signal (in assay [1]; with GST-Hu-p50) were 1.74 z-score and 2.74 z-score, respectively.
Turning to “CCGATTAACATCACCGCCCCACGTGATGTTAATCGGGTCTTGATTCGCTTGACGCTGCTG”, the binding signal in assay [1] worked out at 1.37 z-score; with GST-Hu-p50, 2.36 z-score.
On to “CCGATTAACATCAAGTATTCCCATGATGTTAATCGGGTCTTGATTCGCTTGACGCTGCTG”, for which the binding signal is 2.35 z-score in assay [1] and 1.64 z-score in the assay with GST-Hu-p50.
Taken in the same sequence, the figures for “CCGATTAACATCAGAAAATGCCCTGATGTTAATCGGGTCTTGATTCGCTTGACGCTGCTG” were 1.55 z-score and 2.79 z-score.
For “CCGATTAACATCAAAATTTCACCTGATGTTAATCGGGTCTTGATTCGCTTGACGCTGCTG”, in that order: 3.88 z-score and 3.28 z-score.
For “CCGATTAACATCAATTTCCCGCCTGATGTTAATCGGGTCTTGATTCGCTTGACGCTGCTG”, in that order: 4.4 z-score and 2.33 z-score.
For “CCGATTAACATCAAGGTTTTCCCTGATGTTAATCGGGTCTTGATTCGCTTGACGCTGCTG”, the binding signal is 6.21 z-score in assay [1] and 4.23 z-score with GST-Hu-p50.
For “CCGATTAACATCAGGGGAAGGGATGATGTTAATCGGGTCTTGATTCGCTTGACGCTGCTG”, in that order: 5.77 z-score and 3.4 z-score.
Taken in the same sequence, the figures for “CCGATTAACATCAGGGAATTAACTGATGTTAATCGGGTCTTGATTCGCTTGACGCTGCTG” were 3.91 z-score and 2.81 z-score.
With “CCGATTAACATCACACATTTCCCTGATGTTAATCGGGTCTTGATTCGCTTGACGCTGCTG”, the binding signal in assay [1] was determined as 4.87 z-score; with GST-Hu-p50 it was 3.2 z-score.
Taken in the same sequence, the figures for “CCGATTAACATCACTTTCCCAAATGATGTTAATCGGGTCTTGATTCGCTTGACGCTGCTG” were 3.07 z-score and 1.67 z-score.
For “CCGATTAACATCAGGCACCCCCCTGATGTTAATCGGGTCTTGATTCGCTTGACGCTGCTG”, in that order: 3.18 z-score and 4.38 z-score.
As for “CCGATTAACATCACGGGAATTTCTGATGTTAATCGGGTCTTGATTCGCTTGACGCTGCTG”, the binding signal came to 6.48 z-score in assay [1] and 4.6 z-score with GST-Hu-p50.
Take “CCGATTAACATCATGATGGGAAATGATGTTAATCGGGTCTTGATTCGCTTGACGCTGCTG”: the binding signal was determined as 1.98 z-score in assay [1] and 2.02 z-score with GST-Hu-p50.
On to “CCGATTAACATCACAAATTCCCATGATGTTAATCGGGTCTTGATTCGCTTGACGCTGCTG”, for which the binding signal in assay [1] was determined as 4.59 z-score; with GST-Hu-p50, 3.86 z-score.
Taken in the same sequence, the figures for “CCGATTAACATCAGGGGAAGGACTGATGTTAATCGGGTCTTGATTCGCTTGACGCTGCTG” were 5.04 z-score and 3.89 z-score.
For the sequence “CCGATTAACATCACGGGAACCCCTGATGTTAATCGGGTCTTGATTCGCTTGACGCTGCTG”, the binding signal worked out at 2.26 z-score in assay [1] and 3.43 z-score in the assay with GST-Hu-p50.
Taken in the same sequence, the figures for “CCGATTAACATCAAGGGGAGTCCTGATGTTAATCGGGTCTTGATTCGCTTGACGCTGCTG” were 4.97 z-score and 4.3 z-score.
For “CCGATTAACATCAAACTCTCCCCTGATGTTAATCGGGTCTTGATTCGCTTGACGCTGCTG”, in that order: 4.93 z-score and 4.08 z-score.
Turning to “CCGATTAACATCAGGAAAAGCCCTGATGTTAATCGGGTCTTGATTCGCTTGACGCTGCTG”, the binding signal in assay [1] came out at 1.03 z-score; with GST-Hu-p50 it was 2.56 z-score.
Consider “CCGATTAACATCAGGGGGAAGCATGATGTTAATCGGGTCTTGATTCGCTTGACGCTGCTG”, for which the binding signal in assay [1] was 6.05 z-score; with GST-Hu-p50, 4.74 z-score.
Take “CCGATTAACATCAGAATATTCCCTGATGTTAATCGGGTCTTGATTCGCTTGACGCTGCTG”: the values for the binding signal (in assay [1]; with GST-Hu-p50) were 5.76 z-score and 3.75 z-score, respectively.
“CCGATTAACATCAGGGGAATGACTGATGTTAATCGGGTCTTGATTCGCTTGACGCTGCTG”: the binding signal in assay [1] worked out at 6.22 z-score; in the assay with GST-Hu-p50, 4.83 z-score.
For “CCGATTAACATCAGGAAAACACCTGATGTTAATCGGGTCTTGATTCGCTTGACGCTGCTG”, in that order: 3.23 z-score and 4.77 z-score.
Taken in the same sequence, the figures for “CCGATTAACATCAGGGGGTAAAATGATGTTAATCGGGTCTTGATTCGCTTGACGCTGCTG” were 6.35 z-score and 4.51 z-score.
For “CCGATTAACATCACCCCTCCCCGTGATGTTAATCGGGTCTTGATTCGCTTGACGCTGCTG”, in that order: 3.23 z-score and 3.01 z-score.
“CCGATTAACATCAAGCAATTCCCTGATGTTAATCGGGTCTTGATTCGCTTGACGCTGCTG”: the binding signal was 3.87 z-score in assay [1] and 2.99 z-score with GST-Hu-p50.
In the case of “CCGATTAACATCAGGGGTAGGTTTGATGTTAATCGGGTCTTGATTCGCTTGACGCTGCTG”, the binding signal in assay [1] is 1.33 z-score; with GST-Hu-p50, 1.07 z-score.
Taken in the same sequence, the figures for “CCGATTAACATCAGGGGGTCTACTGATGTTAATCGGGTCTTGATTCGCTTGACGCTGCTG” were 2.55 z-score and 3.36 z-score.
For the sequence “CCGATTAACATCAGAACATTCCCTGATGTTAATCGGGTCTTGATTCGCTTGACGCTGCTG”, the binding signal in assay [1] came out at 3.49 z-score; in the assay with GST-Hu-p50, 3.65 z-score.
For “CCGATTAACATCAGGGGGTGTAATGATGTTAATCGGGTCTTGATTCGCTTGACGCTGCTG”, in that order: 4.19 z-score and 3.98 z-score.
Taken in the same sequence, the figures for “CCGATTAACATCAGGGATAACCCTGATGTTAATCGGGTCTTGATTCGCTTGACGCTGCTG” were 1.1 z-score and 2.62 z-score.
